Assay results from paper PMC9911399, “Two distinct binding modes provide the RNA-binding protein RbFox with extraordinary sequence specificity”.
Substitutions are numbered along the chain they refer to; changes in the protein carry UniProt numbers. The full ranking holds about 16,000 sequences; the median of “ka relative to ugcaugu” is about 0.096, and the highest 2% start at about 0.35. The sample as a whole holds a higher share of the highest values than the screen did.

T1: RBFOX1 RRM RbFoxmut (Fox-RRM*) (Homo sapiens, UniProt Q9NWB1 109-208, R118D;E147R;N151S;E152T)
T1 sequence: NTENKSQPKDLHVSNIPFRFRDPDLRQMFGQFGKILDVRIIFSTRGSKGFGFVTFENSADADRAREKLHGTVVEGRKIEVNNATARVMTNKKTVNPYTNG

B1: UAACCGA (DNA:RNA)
RNA: GGGAGACCGGAAUUCAGAUUGUCCUAACCGAUUAAAUCCCGUCGUAGCCACCA
DNA 1: CAATCTGAATTCCGGTCTCCC
DNA 2: TGGTGGCTACGACGGGATT
B2: UGACGUC (DNA:RNA)
RNA: B1 RNA with A26G, C29G, G30U, A31C
DNA 1: CAATCTGAATTCCGGTCTCCC
DNA 2: TGGTGGCTACGACGGGATT
B3: UGGUAGU (DNA:RNA)
RNA: B1 RNA with A26G, A27G, C28U, C29A, A31U
DNA 1: CAATCTGAATTCCGGTCTCCC
DNA 2: TGGTGGCTACGACGGGATT
B4: UGCCGUU (DNA:RNA)
RNA: B1 RNA with A26G, A27C, C29G, G30U, A31U
DNA 1: CAATCTGAATTCCGGTCTCCC
DNA 2: TGGTGGCTACGACGGGATT
B5: CCAUGGC (DNA:RNA)
RNA: B1 RNA with U25C, A26C, C28U, C29G, A31C
DNA 1: CAATCTGAATTCCGGTCTCCC
DNA 2: TGGTGGCTACGACGGGATT
B6: AUCUUAC (DNA:RNA)
RNA: GGGAGACCGGAAUUCAGAUUGUCCAUCUUACUUAAAUCCCGUCGUAGCCACCA
DNA 1: CAATCTGAATTCCGGTCTCCC
DNA 2: TGGTGGCTACGACGGGATT
B7: UGAUGUG (DNA:RNA)
RNA: B1 RNA with A26G, C28U, C29G, G30U, A31G
DNA 1: CAATCTGAATTCCGGTCTCCC
DNA 2: TGGTGGCTACGACGGGATT
B8: UGAGAUG (DNA:RNA)
RNA: B1 RNA with A26G, C28G, C29A, G30U, A31G
DNA 1: CAATCTGAATTCCGGTCTCCC
DNA 2: TGGTGGCTACGACGGGATT
B9: UGAUGUC (DNA:RNA)
RNA: B6 RNA with A25U, U26G, C27A, U29G, A30U
DNA 1: CAATCTGAATTCCGGTCTCCC
DNA 2: TGGTGGCTACGACGGGATT
B10: AACUUAC (DNA:RNA)
RNA: B6 RNA with U26A
DNA 1: CAATCTGAATTCCGGTCTCCC
DNA 2: TGGTGGCTACGACGGGATT
B11: GCCAUGA (DNA:RNA)
RNA: B6 RNA with A25G, U26C, U28A, A30G, C31A
DNA 1: CAATCTGAATTCCGGTCTCCC
DNA 2: TGGTGGCTACGACGGGATT
B12: GCAUUGA (DNA:RNA)
RNA: B1 RNA with U25G, A26C, C28U, C29U
DNA 1: CAATCTGAATTCCGGTCTCCC
DNA 2: TGGTGGCTACGACGGGATT
B13: GGCAUGA (DNA:RNA)
RNA: B6 RNA with A25G, U26G, U28A, A30G, C31A
DNA 1: CAATCTGAATTCCGGTCTCCC
DNA 2: TGGTGGCTACGACGGGATT
B14: GCAUGAC (DNA:RNA)
RNA: B6 RNA with A25G, U26C, C27A, U29G
DNA 1: CAATCTGAATTCCGGTCTCCC
DNA 2: TGGTGGCTACGACGGGATT
B15: GCAGGAG (DNA:RNA)
RNA: B6 RNA with A25G, U26C, C27A, U28G, U29G, C31G
DNA 1: CAATCTGAATTCCGGTCTCCC
DNA 2: TGGTGGCTACGACGGGATT
B16: GCAUGAG (DNA:RNA)
RNA: B6 RNA with A25G, U26C, C27A, U29G, C31G
DNA 1: CAATCTGAATTCCGGTCTCCC
DNA 2: TGGTGGCTACGACGGGATT
B17: GUCAUGA (DNA:RNA)
RNA: B6 RNA with A25G, U28A, A30G, C31A
DNA 1: CAATCTGAATTCCGGTCTCCC
DNA 2: TGGTGGCTACGACGGGATT
B18: AUGAGAG (DNA:RNA)
RNA: B6 RNA with C27G, U28A, U29G, C31G
DNA 1: CAATCTGAATTCCGGTCTCCC
DNA 2: TGGTGGCTACGACGGGATT
B19: CGCAUGA (DNA:RNA)
RNA: B6 RNA with A25C, U26G, U28A, A30G, C31A
DNA 1: CAATCTGAATTCCGGTCTCCC
DNA 2: TGGTGGCTACGACGGGATT
B20: GUAUGAC (DNA:RNA)
RNA: B6 RNA with A25G, C27A, U29G
DNA 1: CAATCTGAATTCCGGTCTCCC
DNA 2: TGGTGGCTACGACGGGATT
B21: GGAUGAC (DNA:RNA)
RNA: B6 RNA with A25G, U26G, C27A, U29G
DNA 1: CAATCTGAATTCCGGTCTCCC
DNA 2: TGGTGGCTACGACGGGATT
B22: GGCAUAA (DNA:RNA)
RNA: B6 RNA with A25G, U26G, U28A, C31A
DNA 1: CAATCTGAATTCCGGTCTCCC
DNA 2: TGGTGGCTACGACGGGATT

These binders were tested against T1, RBFOX1 RRM RbFoxmut (Fox-RRM*) (assay: EMSA; HiTS-Eq, 1 nM pool, 10 min; buffer printed only for the single-RNA assays: 10 mM Tris pH 7.5, 150 mM NaCl, 3.4 mM EDTA, 0.001% NP-40, 30 C). Settings: tags: His6 N-terminal (pET28a); label: 5' 32P.
How it was run: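 A pool of RNA with 7 randomized nucleotides, 5′-radiolabelled and with DNA-annealed flanks, was equilibrated at 1 nM for 10 min in 50 µL with purified RbFox RRM, wild type or mutant, across increasing protein concentrations. Free RNA was separated by 8% native PAGE, excised, reverse-transcribed, barcoded by PCR and sequenced. Relative association constants were obtained from read-count changes of each RNA species versus the control reaction and normalised to the cognate motif.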

| Binder | binding signal |
| --- | --- |
| B1 | 0.0866 KA relative to UGCAUGU |
| B2 | 0.0923 KA relative to UGCAUGU |
| B3 | 0.163 KA relative to UGCAUGU |
| B4 | 0.113 KA relative to UGCAUGU |
| B5 | 0.0829 KA relative to UGCAUGU |
| B6 | 0.12 KA relative to UGCAUGU |
| B7 | 0.184 KA relative to UGCAUGU |
| B8 | 0.429 KA relative to UGCAUGU |
| B9 | 0.207 KA relative to UGCAUGU |
| B10 | 0.0902 KA relative to UGCAUGU |
| B11 | 0.134 KA relative to UGCAUGU |
| B12 | 0.178 KA relative to UGCAUGU |
| B13 | 0.624 KA relative to UGCAUGU |
| B14 | 0.603 KA relative to UGCAUGU |
| B15 | 0.0994 KA relative to UGCAUGU |
| B16 | 0.771 KA relative to UGCAUGU |
| B17 | 0.2 KA relative to UGCAUGU |
| B18 | 0.16 KA relative to UGCAUGU |
| B19 | 0.871 KA relative to UGCAUGU |
| B20 | 0.219 KA relative to UGCAUGU |
| B21 | 0.124 KA relative to UGCAUGU |
| B22 | 0.117 KA relative to UGCAUGU |
